Results reported in PubChem BioAssay (Tox21).
Where “and” joins values, the source holds several entries; their conditions need not be identical. Identical values can stand only once. Records with an inconclusive call do not appear. Some compounds were tested as several samples or in several runs, with calls that do not always agree. Calls of active or inactive are those of the source. Unless noted, calls come from the whole dose curve; as a rule, active = well fitted curve in the direction sought with a large enough effect in the repeat runs; inconclusive = weak or mixed curves; inactive = no such curve, though single readings can be large; an effect the other way counts as inactive or inconclusive.

Assays:
[1] = qHTS assay to identify small molecule agonists of the estrogen related receptor (ERR) signaling pathway from Tox21 library (AID 1224849; calls by dose curve; note: % is set by controls: 0 for no effect and ±100 for the full control effect; nearly all actives have a fitted effect of over 15% in size); conditions: ERR reporter cell line, ONE-Glo luciferase, 18 h
Outline: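 ERR cells, 6 h pre-incubation 37 C/5% CO2; cpd in DMSO pinned; 18 h 37 C; ONE-Glo added, 30 min RT; luminescence read. Agonist mode, qHTS.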

[2] = qHTS assay to identify small molecule agonists of the hypoxia (HIF-1) signaling pathway - cell viability counter screen (AID 1224844; calls by dose curve; note: nearly all actives have a fitted effect of over 50% in size; note: potency is the fitted concentration of half-maximal effect); conditions: HRE-bla ME-180 viability, CellTiter-Glo luminescence, 17 h; series mostly up to 76.8 µM
Outline: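 ME-180 HRE-bla cells, 2,000/well, 0.5% dialyzed FBS; 5 hr settle, 17 hr compound at 37C/5% CO2; CCF4-AM reporter read first, then CellTiter-Glo luminescence after 30 min RT.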

[3] = qHTS assay to identify small molecule agonists of H2AX (AID 1224845; active = well fitted activation curve with a large enough effect in the signal ratio in the repeat runs, not every such curve was filed as active; the % refers to the signal ratio; note: potency is the fitted concentration of half-maximal effect); conditions: CHO-K1 phospho-H2AX Ser139 HTRF, 3 h; series mostly up to 154 µM
Outline: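 Phospho-H2AX Ser139 measured by HTRF (ex 320 nm; em 665 and 620 nm) after 24 hr antibody incubation. Compounds, 15 concentrations, 0.76% DMSO, were applied to CHO-K1 cells for 3hr at 37C before lysis.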

[4] = qHTS assay to identify small molecule agonists of H2AX - cell viability counter screen (AID 1224847; calls by dose curve; note: nearly all actives have a fitted effect of over 30% in size; note: potency is the fitted concentration of half-maximal effect); conditions: CHO-K1 viability, CellTiter-Glo luminescence, 3 h; series mostly up to 70.9 µM
Outline: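 Wild-type CHO-K1 cells (10% FBS medium) were plated overnight at 37C, exposed to compounds at 15 concentrations for 3 hr at 37C (0.76% DMSO final), and viability was read as CellTiter-Glo luminescence after 30 min at room temperature.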

[5] = qHTS RealTime-Glo MT Cell Viability Assay in HepG2 cells - 24 hour (AID 1224867); conditions: RealTime-Glo luminescence; series mostly up to 76.8 µM; note: nearly all actives have a fitted effect of over 50% in size; note: potency is the fitted concentration of half-maximal effect
Outline: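 Cells + NanoLuc/prosubstrate dispensed (600 cells/well) → 5 h at 37 C/5% CO2 → compounds in DMSO transferred → 40 h incubation at 37 C, luminescence read at 0, 8, 16, 24, 32, 40 h.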

[6] = qHTS RealTime-Glo MT Cell Viability Assay in HEK293 cells - 32 hour (AID 1224868); conditions: RealTime-Glo luminescence; series mostly up to 76.8 µM; note: nearly all actives have a fitted effect of over 50% in size; note: potency is the fitted concentration of half-maximal effect
Outline: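 Tox21 10K qHTS, HEK293, 600 cells/well, RealTime-Glo reagent co-dispensed with cells; 5 h preincubation, compound by pintool, 37 C, luminescence at 0–40 h.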

[7] = A CellTox Green Cytotoxicity Assay to monitor cytotoxicity in HEK293 cells - 0 hour (AID 1224869); conditions: CellTox Green fluorescence; series mostly up to 76.8 µM; note: % is set by controls: 0 for no effect and ±100 for the full control effect; nearly all actives have a fitted effect of over 50% in size
Outline: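 Nonlytic real-time cytotoxicity: HEK293 + CellTox Green reagent plated, 5 h preincubation, pintool compound addition (23 nL in DMSO), 37 C for 40 h, fluorescence measured at successive time points.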

[8] = qHTS assay to identify small molecule agonists of the hypoxia (HIF-1) signaling pathway (AID 1224846; active = well fitted activation curve with a large enough effect in the signal ratio in the repeat runs, not every such curve was filed as active; the % refers to the signal ratio; note: % is set by controls: 0 for no effect and ±100 for the full control effect); conditions: HRE-bla ME-180 cells, beta-lactamase ratio, 17 h; series mostly up to 76.8 µM
Outline: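 Cell line: CellSensor HRE-bla ME-180; 2,000 cells/well; 0.5% dialyzed FBS; 5 h preincubation; DMSO compound pin transfer; 17 h, 37C, 5% CO2; CCF4-AM added; bla FRET signal scored for activation.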

[9] = qHTS assay to identify small molecule antagonists of the estrogen related receptor (ERR) signaling pathway from Tox21 library (AID 1224848); conditions: ERR reporter cell line, luciferase antagonist mode, 18 h; series mostly up to 92.4 µM
Outline: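 Antagonist-mode screen of the Tox21 10K library in an NTP-provided ERR reporter cell line; 18 h compound exposure at 37 C, luminescence measured with ONE-Glo.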

[10] = qHTS RealTime-Glo MT Cell Viability Assay in HepG2 cells - 40 hour (AID 1224870); conditions: RealTime-Glo luminescence; series mostly up to 76.8 µM; note: nearly all actives have a fitted effect of over 50% in size; note: potency is the fitted concentration of half-maximal effect
Outline: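 Real-time viability: cells seeded at 600 per well together with NanoLuc and cell-permeant prosubstrate, compounds added after 5 h incubation. Luminescence tracked at 0, 8, 16, 24, 32 and 40 h of exposure.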

[11] = at 92.4 µM (top of the series) unless noted

COC(=O)C1=C(C)NC(C)=C(C(=O)OCC(C)C)C1c1ccccc1[N+](=O)[O-] (configuration not stated)
inactive: activity change, positive = activation ([1]; at 42.5 µM (top of the series)) -46.2% | activity change, positive = activation ([1]; at 92.4 µM (top of the series)) -62.2%

CC[C@H](c1ccc(O)cc1)[C@@H](CC)c1ccc(O)cc1
active: Potency [6] 27.5 µM
54.9 µM (active) and inactive: Potency [2]
101 µM (active) and inactive: Potency [4]
inactive: Potency [3] | Potency [5] | Potency [7]

O=C(O)c1c(Cl)cccc1Cl
inactive: Potency [2] | Potency [3] | Potency [8] | Potency [5] | Potency [6] | Potency [7]

CCCCCCCCNC(C)C(O)c1ccc(SC(C)C)cc1 (configuration not stated)
active: Potency [2] 19 µM | Potency [4] 43.8 µM | Potency [9] 23.7 µM | Potency [5] 13.4 µM | Potency [6] 9.52 µM | Potency [10] 13.4 µM
inactive: Potency [3] | activity change, positive = activation [1, 11] -63% [at 42.5 µM] | Potency [7]

O=[N+]([O-])c1ccccc1Nc1ccccc1
inactive: Potency [2] | Potency [3] | Potency [8] | Potency [5] | Potency [6] | Potency [7] | Potency [10]

CCN(C(=O)N(CC)c1ccccc1)c1ccccc1
inactive: Potency [2] | Potency [3] | Potency [8] | Potency [5] | Potency [7] | Potency [10]

OCCN1CCN(CC/C=C2/c3ccccc3Sc3ccc(C(F)(F)F)cc32)CC1
inactive: Potency [3] | activity change, positive = activation [1, 11] -67.6% [at 42.5 µM] | Potency [7]
active: Potency [2] 21.3 µM | Potency [4] 55.2 µM | Potency [9] 29.8 µM | Potency [5] 21.3 µM | Potency [6] 19 µM | Potency [10] 15.1 µM

O=C(NO)C1(NS(=O)(=O)c2ccc(Oc3ccc(F)cc3)cc2)CCOCC1
active: Potency [9] 27.3 µM
inactive: Potency [2] | Potency [3] | Potency [4] | Potency [5] | Potency [7]

Cc1cc(CCN2CCN(c3nsc4ccccc34)CC2)cc2c1NC(=O)CC2(C)C
inactive: Potency [3] | activity change, positive = activation [1, 11] -74.7% | Potency [7]
active: Potency [2] 38.9 µM | Potency [4] 113 µM | Potency [9] 5.45 µM | Potency [5] 54.9 µM | Potency [6] 7.76 µM

Cc1cccc(S(=O)(=O)O)c1C
inactive: Potency [2] | Potency [3] | Potency [8] | Potency [5] | Potency [6] | Potency [7] | Potency [10]

CCCC/C=C/CCCCO
inactive: Potency [2] | Potency [3] | Potency [8] | Potency [5] | Potency [6] | Potency [7]

CN(C)[C@@H]1C(=O)C(C(N)=O)=C(O)[C@@]2(O)C(=O)C3=C(O)c4c(O)ccc(Cl)c4[C@@H](O)[C@H]3C[C@@H]12
inactive: Potency [2] | Potency [3] | Potency [4] | activity change, positive = activation [1, 11] -10.9% [at 42.5 µM] | Potency [5] | Potency [6] | Potency [7]

NC(=NCCCCCCN=C(N)/N=C(\N)Nc1ccc(Cl)cc1)/N=C(\N)Nc1ccc(Cl)cc1
inactive: Potency [3] | Potency [8] | Potency [7]
active: Potency [2] 24.4 µM | Potency [6] 8.67 µM [middle of 5 runs]

O=C(Nc1cccc([N+](=O)[O-])c1)c1cc2ccccc2cc1O
inactive: Potency [2] | Potency [3] | activity change, positive = activation [1, 11] -21.9% | Potency [5] | Potency [7]
active: Potency [4] 11.3 µM

O=C(c1ccc(O)cc1O)c1ccc(O)cc1O
inactive: Potency [2] | Potency [3] | Potency [8] | Potency [5] | Potency [6] | Potency [7] | Potency [10]

CCCCCCCCCCCCc1ccc(O)cc1
inactive: activity change, positive = activation [1, 11] -63.6% | Potency [7]
active: Potency [2] 24.5 µM | Potency [3] 56.6 µM | Potency [4] 45 µM | Potency [9] 54.5 µM | Potency [5] 49 µM | Potency [6] 43.6 µM | Potency [10] 54.9 µM

NNC(=O)c1cccc(C(=O)NN)c1
inactive: Potency [2] | Potency [3] | Potency [8] | Potency [5] | Potency [6] | Potency [7] | Potency [10]

Oc1ccc(Cl)cc1Sc1cc(Cl)ccc1O
active: Potency [2] 26.8 µM | Potency [4] 35.7 µM | Potency [6] 19.5 µM and 23.9 µM
inactive: Potency [3] | activity change, positive = activation ([1]; at 42.5 µM (top of the series)) -51.1% | activity change, positive = activation ([1]; at 92.4 µM (top of the series)) -52% | Potency [7]

CCCCCCOC(=O)c1ccc(O)cc1
active: Potency [4] 89.9 µM and 101 µM | activity change, positive = activation [1, 11] 67.7% and 70.3%
inactive: Potency [2] | Potency [3] | Potency [5] | Potency [7] | Potency [10]

CCOc1nc2cccc(C(=O)OC(C)OC(=O)OC3CCCCC3)c2n1Cc1ccc(-c2ccccc2-c2nn[nH]n2)cc1 (configuration not stated)
inactive: activity change, positive = activation [1, 11] -65.4% | Potency [7]
active: Potency [2] 19.5 µM | Potency [3] 45 µM | Potency [4] 63.5 µM | Potency [6] 9.76 µM

Cc1[nH]cnc1C[C@H]1CCc2c(C)c3ccccc3n2C1=O
active: Potency [4] 87.6 µM | Potency [9] 26.6 µM | Potency [5] 38 µM | Potency [6] 23.9 µM | Potency [10] 42.6 µM
inactive: Potency [2] | Potency [3] | activity change, positive = activation [1, 11] -63.7% | Potency [7]
